PLC-gamma1 inh: inhibitors of human phospholipase C gamma1 | purified PLC-gamma1, fluorogenic substrate, fluorescence | inhibition, % at 12.2 µM | P19174 | 370,000 tested, 0.84% active; in the data active = inhibition above about 9.5%
ADAM17 inh: inhibits human ADAM17. recombinant ADAM17, EDANS/DABCYL FRET peptide cleavage. inhibition, % at 6.95 µM. 370,000 tested, 0.83% active;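 active = inhibition above the mean of compounds lying between control limits plus 3 SD, set per campaign, cut at about 8.5% in these data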;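 note: 0% = DMSO-only wells as the low control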
ADAM10 inh: inhibits human ADAM10; 370,000 tested, 0.62% active; recombinant ADAM10, EDANS/DABCYL FRET peptide cleavage, 3 h; O14672; inhibition, % at 7 µM;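 active = inhibition above a per-campaign cutoff equal to the mean of compounds falling between control-based bounds plus 3 SD, cut at about 20% in these data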;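 note: 0% = DMSO wells while the 100% control is not disclosed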
PLC-beta3 inh: blocks human PLC-beta3 enzyme activity | Q01970 | inhibition, % at 12.2 µM | 370,000 tested, 0.18% active | Purified PLC-beta3, fluorogenic substrate, fluorescence; in the data active = inhibition above about 11%;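 note: 0% = median of compound wells on plate and 100% = full blocker control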
proKLK7 act: activates the human kallikrein-7 zymogen | purified proKLK7, EDANS-DABCYL substrate fluorescence; 100% is mature enzyme control, 0% vehicle | activation, % at 7 µM | 370,000 tested, 0.9% active;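 active = activation above the mean of all tested compounds plus 3 SD, computed per campaign excluding outliers beyond control limits, cut at about 13% in these data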
ADAM10 counter: counter-screen for ADAM17 exosite inhibitors: inhibitors of human ADAM10. shares compounds with ADAM17 inh. recombinant ADAM10, EDANS/DABCYL FRET peptide cleavage, 3 h. inhibition, % at 6.95 µM. 2,900 tested, 47% active. AID 743256;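 active = mean inhibition over the triplicate runs exceeds the activity threshold set in the earlier primary screen, cut at about 20% in these data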;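 note: 0% = DMSO wells and 100% = marimastat wells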
ADAM17 confirm: human ADAM17 inhibition, confirmation; inhibition, % at 6.95 µM; shares compounds with ADAM17 inh; 2,900 tested, 65% active; recombinant ADAM17, EDANS/DABCYL QFRET peptide cleavage; AID 743257;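 active = mean inhibition across replicates above the hit cutoff set in the primary screen, cut at about 8.5% in these data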;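 note: 0% = DMSO wells and 100% = marimastat wells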
* hit, by the source's call; · = no result shown; ! = not active in a repeat. Rows were chosen to be rich in hits. Some 2.9% of all compounds tested hit in one or more screens of this group.

SMILES	PLC-gamma1 inh	ADAM17 inh	ADAM10 inh	PLC-beta3 inh	proKLK7 act	ADAM10 counter	ADAM17 confirm
CCCCCCC12Cc3cc(OC)c(OC)cc3C(O1)C1=C(O2)C(C)(C)CCC1=O (stereo not drawn)	-6	-2	-11	-7	2	·	·
N#Cc1ccc(OCC(=O)N2CCCC2=O)cc1	-2	-7	-9	-5	0	·	·
OC(c1ccccc1)(c1ccccc1)C1CCN(CCCOc2cccc(C(F)(F)F)c2)CC1	2	9.9*	13	2	0	27*	19*
O=C(c1cscn1)N1CCC(Oc2cccnc2)CC1	-1	-4	-6	2	0	·	·
COc1ccc(S(=O)(=O)N2CCCCCC2)cc1C(=O)N(C)CC(=O)Nc1ccccc1Cl	-3	1	1	-1	0	·	·
COC(=O)c1cccc(Cn2ccc3ccc(-c4ccc5ccn(C(=O)c6cccc(OC)c6)c5c4)cc32)c1	-63	-8	-23	-92	-8	·	·
O=C1CC2c3cc(Br)ccc3CCN2C(=O)CN1Cc1ccccc1 (stereo not drawn)	2	-5	-15	0	1	·	·
COc1ccc(C(CNC(=O)c2cccc(N(C)C)c2)N2CCCC2)cc1 (stereo not drawn)	-86	9.4*	2	-115	1	-41	-3
COC(=O)N1C[C@H](OCc2ccc3c(c2)OCO3)[C@H]2C[C@@H]1c1ccccc1O2	7	-2	-11	2	1	·	·
CCOC(=O)[C@@]12CN(C(=O)OC(C)(C)C)CC=C1N(Cc1ccc(OC)cc1)C(=O)[C@H]2CC(=O)N1CCSCC1	0	0	2	1	0	·	·
Cc1cc(C)nc(NS(=O)(=O)c2ccc(NC(=O)c3ccccc3[N+](=O)[O-])cc2)n1	1	-3	-4	-7	0	·	·
COc1ccccc1NS(=O)(=O)c1cc(NC(=O)c2cccs2)ccc1N1CCCC1	-34	10*	20	-46	-20	-36	4
CCOc1cc(/C=N/NC(=O)COc2ccc(Cl)cc2)ccc1OS(=O)(=O)c1ccccc1	4	14*	18	3	1	37*	17*
COc1ccc(C2c3c(-c4ccccc4O)n[nH]c3C(=O)N2CCc2ccc(OC)c(OC)c2)cc1 (stereo not drawn)	-1	12*	24*	5	0	23*	15*
Cc1c(C(=O)N2CCN(S(=O)(=O)c3ccccc3)CC2)oc2ccc(Br)cc12	6	10*	12	-1	1	24*	14*
Cc1ccc(N=C2NC(=O)/C(=C\c3ccsc3)S2)c(C)c1	-1	8.8*	11	-7	1	32*	20*
O=c1oc2cc(OCc3c(F)cccc3Cl)ccc2cc1-c1ccccn1	-60	-58	-213	-73	-6	·	·
CCOC(=O)C1=C(C)NC(C)=C(C(=O)OCC)C1c1ccc([N+](=O)[O-])s1	-3	9.2*!	-6	-2	-1	24*	12*
CCC(C(=O)Nc1ccccc1N1CCCC1)c1ccccc1F (stereo not drawn)	-2	3	3	-4	0	·	·
O=C(Nc1ccc2c(c1)OCCO2)C(c1ccnc2ccccc12)N1CCN(c2ccc(C(F)(F)F)cn2)CC1 (stereo not drawn)	1	11*	16	-1	-1	54*	25*
Cc1ccc(NC(CNS(=O)(=O)c2ccc(Cl)cc2)c2ccccc2)cc1 (stereo not drawn)	5	13*	15	6	0	31*	15*
CCOC(=O)c1ccc(NC(=S)NCc2ccc(F)cc2)cc1	1	12*	18	-5	0	14	10*
CCCCCC(CC(=O)NO)C(=O)NC(C(=O)N1CCCC1CO)C(C)C (stereo not drawn)	1	51*	·	3	0	·	64*
C=CCN1C(=O)[C@@H](CC(=O)NCCC(C)C)[C@]2(C(=O)OCC)CCCCC/C=C/12	-2	-2	-4	0	1	·	·
COc1cc(NC(=O)C2CCN(c3nnc(-n4cccc4)s3)CC2)cc(OC)c1	3	2	4	-1	0	·	·
Cc1cc(=O)oc2ccc(OCc3ccccc3)cc12	-24	-44	-101	-39	2	·	·

Screening data deposited in PubChem BioAssay by The Scripps Research Institute Molecular Screening Center.
